# Many of the other results were omitted from the sample, so hits are more common in it than they were.
# NOMO-1 viab – NOMO-1 AML cell viability reduction, primary screen, STK33 inhibitor project, CellTiter-Glo luminescence; NOMO-1 AML viability, 72 h; inhibition, % (no concentration beside the values); 37,000 tested, 7.5% active; AID 2330, 2010; in the data active = inhibition above about 80%; inconclusive = no clear call, values can overlap the other calls
# U2OS ROS induce – ROS inducers in U2OS cancer cells, primary screen, cell-based, H2DCF-DA fluorescence | U2OS ROS induction | ROS induction (% of piperlongumine), % at 10 µM | 46,000 tested, 2% active; in the data active = ROS induction above about 79%, passing the limit was not always enough; inconclusive = no clear call, values can overlap the other calls;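 also: 0% = DMSO vehicle median and 100% = reference compound median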
# Starred values were filed as active, the others as inactive; ? = inconclusive; / = no result shown.
SMILES,NOMO-1 viab,U2OS ROS induce
CCOC(=O)C(C)Sc1ncnc2nc[nH]c12 (stereo not drawn),/,-14
CCCNS(=O)(=O)c1nc2nc(C)cc(C)n2n1,/,-15
C[C@H](CO)N1C[C@H](C)[C@@H](CN(C)Cc2ccc(-c3ccccc3)cc2)Oc2ccc(NS(=O)(=O)c3cn(C)cn3)cc2C1=O,4,1
Cc1ccc(NC(=O)CN2C(=O)S/C(=C/c3ccc(C)o3)C2=O)cc1,/,16
COCc1cc(O)c(O)c(O)c1-c1c(COC)cc(O)c(O)c1O,97*,-4
Cc1cc(C(=O)Nc2cccc3c2O[C@H](CN(C)Cc2ccc(C(=O)Nc4ccccc4N)cc2)[C@H](C)CN([C@H](C)CO)C3=O)n(C)n1,127*,23
Cc1ccc(S(=O)(=O)N(C)C[C@@H]2Oc3ncc(-c4cccc(F)c4)cc3C(=O)N([C@H](C)CO)C[C@@H]2C)cc1,/,9
Cc1cc(C)c(C#N)c(Sc2ncnc3c2nnn3Cc2ccccc2)n1,116*,74
C[C@H]1CN([C@@H](C)CO)C(=O)c2cccc(NC(=O)Nc3ccc(F)cc3)c2O[C@@H]1CN(C)Cc1ccc(-c2ccccc2)cc1,59,58
CCOC(=O)c1nc2c(o1)NC(N)=C(C#N)C2c1ccc(Cl)cc1 (stereo not drawn),95*,5
COc1ccc(NC(=O)N(C)C[C@@H]2Oc3ncc(-c4ccccc4)cc3C(=O)N([C@H](C)CO)C[C@@H]2C)cc1,/,31
CC(Sc1nc(N)c2c3c(sc2n1)COC(C)(C)C3)C(=O)Nc1ccccc1 (stereo not drawn),?,61
Cc1noc(C)c1S(=O)(=O)Nc1ccc2c(c1)CC(=O)N([C@H](C)CO)C[C@@H](C)[C@H](CN(C)Cc1ccc(-c3ccccc3)cc1)O2,44,?
COC(=O)C1=CN(c2cccc(C(F)(F)F)c2)C=C(C(=O)OC)C1c1ccc(F)cc1,/,69
CCN(CC)CCCNc1nc(Cl)nc(Nc2ccc(F)cc2F)n1,/,22
CC1CCN(C(=O)c2ccc(CSc3nc4ccncc4[nH]3)cc2)CC1,/,-2
COc1ccc(-c2cc(-c3cccs3)nc(SC(C(=O)O)c3ccccc3)c2C#N)cc1 (stereo not drawn),92*,149*
COc1ccc(CN(C)C[C@H]2Oc3ccc(NC(=O)Nc4ccc(C(F)(F)F)cc4)cc3CC(=O)N([C@H](C)CO)C[C@H]2C)cc1,127*,16
COc1ccc(CN2C(=O)C(O)(CC(=O)c3ccc4ccccc4c3)c3ccccc32)cc1OC (stereo not drawn),61,/
N#Cc1c(NC(=O)Cn2c(=O)oc3ccccc32)sc2c1CCCC2,10,/
COc1ccc(CN(C)C[C@@H]2Oc3ccc(NC(=O)C4CCCCC4)cc3CC(=O)N([C@H](C)CO)C[C@H]2C)cc1,3,38
CC(C)NC(=O)Nc1ccc2c(c1)CC(=O)N([C@@H](C)CO)C[C@@H](C)[C@@H](CN(C)Cc1ccc(-c3ccccc3)cc1)O2,94*,31
COc1cc(/C=N/NC(=O)c2ccccn2)cc(OC)c1OC,/,12
C[C@H]1CN([C@@H](C)CO)C(=O)c2cc(NC(=O)Cc3cn(C)c4ccccc34)ccc2O[C@H]1CN(C)Cc1ccccc1,84*,-8
COc1ccc([N+](=O)[O-])cc1NC(=O)C1(c2ccc(OC)c(OC)c2)CCCCC1,-5,149*
SMILES,NOMO-1 viab,U2OS ROS induce
COc1ccc(NC(=O)Nc2cccc3c2O[C@@H](CN(C)CC2CC2)[C@H](C)CN([C@@H](C)CO)C3=O)cc1,40,1
COc1ccc(CCC(=O)O)c(O)c1,-6,-4
C[C@H](CO)N1C[C@H](C)[C@H](CN(C)S(=O)(=O)c2ccc(F)cc2)Oc2ncc(C#CCN(C)C)cc2C1=O,/,1
C[C@@H]1CN([C@H](C)CO)C(=O)c2cc(NC(=O)Cc3ccccc3)ccc2O[C@@H]1CN(C)Cc1ccc(C(=O)Nc2ccccc2N)cc1,105*,13
C[C@H]1CN([C@@H](C)CO)C(=O)c2cc(NC(=O)Cc3cn(C)c4ccccc34)ccc2O[C@@H]1CN(C)C(=O)Nc1cccc2ccccc12,5,9
CN=c1scc(C)n1NC(=O)Nc1ccc(Cl)cc1,/,-6
CC1(C)CC[C@]2(C(=O)O)CC[C@]3(C)C(=CCC4[C@@]5(C)CC[C@H](O[C@@H]6O[C@H](C(=O)O)[C@@H](O[C@@H]7OC[C@@H](O)[C@H](O)[C@H]7O)[C@H](O)[C@H]6O)C(C)(C)C5CC[C@]43C)C2C1 (stereo partly drawn),116*,-32
COc1cccc(NC(=O)CNC(=O)c2cccs2)c1,-16,-29
CC(C)C1NC(=O)/C(=C/c2cnc[nH]2)NC1=O (stereo not drawn),/,-1
C[C@H]1CN([C@@H](C)CO)C(=O)c2cc(NC(=O)NC3CCCCC3)ccc2O[C@H]1CN(C)S(=O)(=O)c1cn(C)cn1,-2,1
COC(=O)c1ccc(Cl)c(NC(=O)CN(c2cccc(Cl)c2)S(C)(=O)=O)c1,129*,1
O=C(CCCn1cc([N+](=O)[O-])cn1)Nc1cccc(C(F)(F)F)c1,0,/
Cc1ccccc1C(=O)Nc1cccc(NC(=O)c2ccc(-c3ccc(Cl)cc3Cl)o2)c1,/,-8
C[C@H]1CN([C@@H](C)CO)C(=O)c2cc(NC(=O)CCC(F)(F)F)ccc2O[C@@H]1CN(C)S(=O)(=O)c1cccs1,3,-11
CCNC(=S)N1N=C2c3ccccc3CCC2C1c1ccc(F)cc1 (stereo not drawn),113*,101*
C[C@H]1CN([C@@H](C)CO)C(=O)Cc2cc(NC(=O)Nc3ccc(C(F)(F)F)cc3)ccc2O[C@@H]1CN(C)Cc1ccc(C(F)(F)F)cc1,126*,-3
COc1ccc(NC(=O)Nc2ccc3c(c2)CC(=O)N([C@H](C)CO)C[C@H](C)[C@H](CN(C)Cc2ccc(C(F)(F)F)cc2)O3)cc1,61,2
C[C@H]1CN([C@@H](C)CO)C(=O)c2cccc(NC(=O)Nc3ccc(F)cc3)c2O[C@@H]1CN(C)S(=O)(=O)c1ccc(Cl)cc1,11,21
C[C@H](CO)N1C[C@H](C)[C@H](CN(C)Cc2ccc(C(F)(F)F)cc2)Oc2c(NC(=O)Nc3ccccc3)cccc2C1=O,48,12
C[C@@H]1CN([C@@H](C)CO)C(=O)CCCn2cc(nn2)CO[C@H]1CN(C)Cc1ccc2c(c1)OCCO2,/,16
Cc1ccc(S(=O)(=O)Nc2ccc3c(c2)CC(=O)N([C@@H](C)CO)C[C@@H](C)[C@@H](CN(C)S(=O)(=O)c2ccc(Cl)cc2)O3)cc1,23,15
CC(C)C[C@@H](NC(=O)OCC1c2ccccc2-c2ccccc21)C(=O)O,-5,-1
COc1ccc(S(=O)(=O)Nc2cccc3c2O[C@@H](CN(C)C(=O)Nc2ccc(F)cc2)[C@@H](C)CN([C@H](C)CO)C3=O)cc1,111*,-7
CC(C)NC(=O)N(C)C[C@H]1Oc2c(NC(=O)Nc3ccccc3)cccc2C(=O)N([C@H](C)CO)C[C@H]1C,1,9
COc1ccc(C(C)C)cc1S(=O)(=O)Nc1ccccn1,-15,-6
